From PubChem BioAssay (NCI)
About 83,000 compounds went through this panel and 20% of them were active in at least one assay; those are over-represented in the sample as a whole.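 Percent growth is the endpoint: 0 to 100 indicates growth inhibition (40 means 60% inhibition), 0 means no net growth, and negative values indicate cell death.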 Values without a mark were called inactive. Active and inactive are the calls of the source. The calls were made as follows: active = growth percent below 10; inactive = the rest.

How the values were obtained:
Test in all cases: NCI-60 one-dose screen, 48 h (100 = growth as untreated, 0 = no growth, -100 = all killed)
Conditions in all cases: 10 µM unless noted
SK-MEL-2 melanoma = system: SK-MEL-2 melanoma
EKVX NSCLC = system: EKVX NSCLC
SN12C renal = system: SN12C renal
UO-31 renal = system: UO-31 renal
TK-10 renal = system: TK-10 renal
ACHN renal = system: ACHN renal
CAKI-1 renal = system: CAKI-1 renal
A498 renal = system: A498 renal
CCRF-CEM leukemia = system: CCRF-CEM leukemia
MOLT-4 leukemia = system: MOLT-4 leukemia

SMILES: O=C1CC(c2ccc(I)cc2)OC2C=Cc3ccccc3C12 (stereo not given)
- growth (SK-MEL-2 melanoma): 98.8%
- growth (EKVX NSCLC): 82.9%
- growth (SN12C renal): 99%
- growth (UO-31 renal): 85.8%
- growth (TK-10 renal): 139%
- growth (ACHN renal): 109%
- growth (CAKI-1 renal): 91.7%
- growth (A498 renal): 119%
- growth (CCRF-CEM leukemia): 94.4%
- growth (MOLT-4 leukemia): 96%

SMILES: C/C(=N/O)c1ccc(NC(=O)CSc2nnc(-c3ccc(-c4nc5ccc(Cl)cc5[nH]4)cc3)o2)cc1
- growth (SK-MEL-2 melanoma): -26% (active)
- growth (EKVX NSCLC): 13.4%
- growth (SN12C renal): -33.9% (active)
- growth (UO-31 renal): 104%
- growth (TK-10 renal): 99.5%
- growth (ACHN renal): 45.5%
- growth (CAKI-1 renal): 60.2%
- growth (A498 renal): 160%
- growth (CCRF-CEM leukemia): 34.5%
- growth (MOLT-4 leukemia): 2.09% (active)

SMILES: N/C(=N\c1nc2ccccc2s1)NC(=O)Nc1ccccc1[N+](=O)[O-]
- growth (SK-MEL-2 melanoma): 20.5%
- growth (EKVX NSCLC): 38.7%
- growth (SN12C renal): 5.63% (active)
- growth (UO-31 renal): 26.8%
- growth (TK-10 renal): 52.8%
- growth (ACHN renal): 20.2%
- growth (CAKI-1 renal): 16%
- growth (A498 renal): 89%
- growth (CCRF-CEM leukemia): 1.29% (active)
- growth (MOLT-4 leukemia): 15.2%

SMILES: O=Cc1cncc(-c2ccc3ncnc(N4CCc5cc(F)c(Cl)cc54)c3c2)c1
- growth (SK-MEL-2 melanoma): 24.5%
- growth (EKVX NSCLC): 0.858% (active)
- growth (SN12C renal): 23.2%
- growth (UO-31 renal): 10.7%
- growth (TK-10 renal): 4.74% (active)
- growth (ACHN renal): 11.5%
- growth (CAKI-1 renal): 12.5%
- growth (A498 renal): -30.4% (active)
- growth (CCRF-CEM leukemia): 16.6%
- growth (MOLT-4 leukemia): -30.6% (active)

SMILES: CN(C)c1nc(NCCNS(=O)(=O)c2ccc(C(=O)/C=C/c3ccc(Cl)cc3)cc2)nc(N2CCOCC2)n1
- growth (SK-MEL-2 melanoma): 68.9%
- growth (EKVX NSCLC): 49.6%
- growth (SN12C renal): 53.4%
- growth (UO-31 renal): -61% (active)
- growth (TK-10 renal): 62.5%
- growth (ACHN renal): 21.8%
- growth (CAKI-1 renal): -61.2% (active)
- growth (A498 renal): 87.6%
- growth (CCRF-CEM leukemia): 3.45% (active)
- growth (MOLT-4 leukemia): 3.71% (active)

SMILES: Cc1ccc2nc(NC(=O)Nc3cccc(Cl)c3)sc2c1
- growth (SK-MEL-2 melanoma): 114%
- growth (EKVX NSCLC): 87.7%
- growth (SN12C renal): 103%
- growth (UO-31 renal): 82%
- growth (TK-10 renal): 114%
- growth (ACHN renal): 105%
- growth (CAKI-1 renal): 90.7%
- growth (A498 renal): 144%
- growth (CCRF-CEM leukemia): 89.6%
- growth (MOLT-4 leukemia): 82.9%

SMILES: C[C@H](NC(=O)c1ccc2c(-c3ccc(C(F)(F)F)cc3)cccc2c1)c1ccccn1
- growth (SK-MEL-2 melanoma): 67.2%
- growth (EKVX NSCLC): 22.8%
- growth (SN12C renal): 42%
- growth (UO-31 renal): 13.6%
- growth (TK-10 renal): 42.6%
- growth (ACHN renal): 41.1%
- growth (CAKI-1 renal): 38.8%
- growth (A498 renal): 72.5%
- growth (CCRF-CEM leukemia): 38.6%
- growth (MOLT-4 leukemia): 19.4%

SMILES: O=C(CSc1nnc(-c2ccc(-c3nc4ccc(Cl)cc4[nH]3)cc2)o1)Nc1ccc(Br)cc1
- growth (SK-MEL-2 melanoma): 5.03% (active)
- growth (EKVX NSCLC): 41.9%
- growth (SN12C renal): -22.3% (active)
- growth (UO-31 renal): 36.6%
- growth (TK-10 renal): 75.9%
- growth (ACHN renal): -69.1% (active)
- growth (CAKI-1 renal): -25.1% (active)
- growth (A498 renal): 162%
- growth (CCRF-CEM leukemia): 9.42% (active)
- growth (MOLT-4 leukemia): 13.9%

SMILES: CCCSc1nnc(-c2c(C)nc3sccn23)o1
- growth (SK-MEL-2 melanoma): 104%
- growth (EKVX NSCLC): 66.8%
- growth (SN12C renal): 87.1%
- growth (UO-31 renal): 69.9%
- growth (TK-10 renal): 113%
- growth (ACHN renal): 84.9%
- growth (CAKI-1 renal): 79.4%
- growth (A498 renal): 92.3%
- growth (CCRF-CEM leukemia): 86.3%
- growth (MOLT-4 leukemia): 94.4%

SMILES: CC1CCc2c(sc3nc(SCC(=O)c4cccc([N+](=O)[O-])c4)n(-c4ccccc4)c(=O)c23)C1 (stereo not given)
- growth (SK-MEL-2 melanoma): 94.6%
- growth (EKVX NSCLC): 88%
- growth (SN12C renal): 57.1%
- growth (UO-31 renal): 91.5%
- growth (TK-10 renal): 72.3%
- growth (ACHN renal): 31.3%
- growth (CAKI-1 renal): 12.4%
- growth (A498 renal): 115%
- growth (CCRF-CEM leukemia): 61.8%
- growth (MOLT-4 leukemia): 60.2%

SMILES: Cc1ccc(C2CC(c3ccc(S(=O)(=O)NCCNc4nc(N(C)C)nc(N5CCOCC5)n4)cc3)=Nc3c(N)nc(N)nc3N2)cc1 (stereo not given)
- growth (SK-MEL-2 melanoma): 86.2%
- growth (EKVX NSCLC): 38.4%
- growth (SN12C renal): 51.5%
- growth (UO-31 renal): 36.9%
- growth (TK-10 renal): 96.4%
- growth (ACHN renal): 68.2%
- growth (CAKI-1 renal): 43.4%
- growth (A498 renal): 105%
- growth (CCRF-CEM leukemia): 17.3%
- growth (MOLT-4 leukemia): 3.09% (active)

SMILES: O=C1/C(=C/c2cnc(-c3ccccc3)s2)SC(=S)N1Cc1ccc2c(c1)OCO2
- growth (SK-MEL-2 melanoma): 72.7%
- growth (EKVX NSCLC): 79.3%
- growth (SN12C renal): 72.9%
- growth (UO-31 renal): 86.5%
- growth (TK-10 renal): 78.4%
- growth (ACHN renal): 42.1%
- growth (CAKI-1 renal): 37.3%
- growth (A498 renal): 45.2%
- growth (CCRF-CEM leukemia): 87.2%
- growth (MOLT-4 leukemia): 99.2%

SMILES: Cc1nc(Nc2ccccn2)sc1C1=NNC(c2ccccc2F)C1 (stereo not given)
- growth (SK-MEL-2 melanoma): 62.1%
- growth (EKVX NSCLC): 72.4%
- growth (SN12C renal): 57.9%
- growth (UO-31 renal): 48%
- growth (TK-10 renal): 119%
- growth (ACHN renal): 56.5%
- growth (CAKI-1 renal): 61.8%
- growth (A498 renal): 101%
- growth (CCRF-CEM leukemia): 19.1%
- growth (MOLT-4 leukemia): 25.4%

SMILES: COc1ccc(NC(=O)NN2C(=O)c3ccccc3N(C)C2c2ccc(OC)cc2)cc1 (stereo not given)
- growth (SK-MEL-2 melanoma): 95.3%
- growth (EKVX NSCLC): 100%
- growth (SN12C renal): 103%
- growth (UO-31 renal): 75.3%
- growth (TK-10 renal): 97.2%
- growth (ACHN renal): 106%
- growth (CAKI-1 renal): 92.7%
- growth (A498 renal): 108%
- growth (CCRF-CEM leukemia): 98.7%
- growth (MOLT-4 leukemia): 96.4%

SMILES: O=C(NN1C(=O)/C(=C/C=C/c2ccc([N+](=O)[O-])o2)SC1=S)c1ccc(O)cc1
- growth (SK-MEL-2 melanoma): -89.4% (active)
- growth (EKVX NSCLC): -98.1% (active)
- growth (SN12C renal): -97.5% (active)
- growth (UO-31 renal): -92.7% (active)
- growth (TK-10 renal): -99.3% (active)
- growth (ACHN renal): -100% (active)
- growth (CAKI-1 renal): -100% (active)
- growth (A498 renal): 14.6%
- growth (CCRF-CEM leukemia): -24% (active)
- growth (MOLT-4 leukemia): -40.7% (active)

SMILES: Cc1ccc(-c2cc(-c3ccccc3)[nH]c(=O)c2C#N)cc1
- growth (SK-MEL-2 melanoma): 95.5%
- growth (EKVX NSCLC): 82.8%
- growth (SN12C renal): 86.5%
- growth (UO-31 renal): 73.2%
- growth (TK-10 renal): 95.1%
- growth (ACHN renal): 79.1%
- growth (CAKI-1 renal): 81.9%
- growth (A498 renal): 84.8%
- growth (CCRF-CEM leukemia): 76.7%
- growth (MOLT-4 leukemia): 91.3%

SMILES: Cc1nn(-c2ccccc2)c2ncn(CC(=O)N/N=C/c3ccccc3O)c(=O)c12
- growth (SK-MEL-2 melanoma): 55%
- growth (EKVX NSCLC): 13.3%
- growth (SN12C renal): 47.4%
- growth (UO-31 renal): 22.6%
- growth (TK-10 renal): 63.4%
- growth (ACHN renal): 21.4%
- growth (CAKI-1 renal): 39.1%
- growth (A498 renal): 87.2%
- growth (CCRF-CEM leukemia): 23.9%
- growth (MOLT-4 leukemia): 9.42% (active)

SMILES: COc1ccc(-c2cc(-c3cc(OC)c(OC)c(OC)c3)[nH]c(=O)c2C#N)cc1
- growth (SK-MEL-2 melanoma): 97.8%
- growth (EKVX NSCLC): 65.6%
- growth (SN12C renal): 8.1% (active)
- growth (UO-31 renal): -24.9% (active)
- growth (TK-10 renal): 40.8%
- growth (ACHN renal): -25.4% (active)
- growth (CAKI-1 renal): 47%
- growth (A498 renal): -2.4% (active)
- growth (CCRF-CEM leukemia): 76.7%
- growth (MOLT-4 leukemia): 80.1%
